In the library only some 17% were active in any assay of this set; here they are far more common.
DT40 TDP1 CPT: DT40-hTDP1 cell growth loss with CPT; chicken DT40 Tdp1-/-;hTDP1 cells + 20 nM CPT, ATP luminescence, 48 h; Potency, µM (doses to about 46.2 µM), for inactives: at the highest dose activity change, negative = growth inhibition, most hits filed as inhibitors; hit rate 12% among 420,000; also: % is scaled to controls: 0 for no effect and ±100 for the full control effect; nearly all actives have a fitted effect of over 55% in size
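Chicken DT40 Tdp1-/- cells complemented with human TDP1, 400 cells/well, exposed to compounds plus 20 nM camptothecin for at least 48 h at 37 C; viability read as ATP content by CellTiter-Glo luminescence.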
TDP1 inh: inhibitors of human tyrosyl-DNA phosphodiesterase TDP1; recombinant TDP1, AlphaScreen DNA substrate cleavage; Potency, µM (doses to about 130 µM), inactives show at the top dose activity change, negative = inhibition, usual class: inhibitors; hit rate 0.28% among 350,000; AID 485290; also: % is scaled to controls: 0 for no effect and ±100 for the full control effect; nearly all actives have a fitted effect of over 40% in size
Target sequence (Q9NUW8 whole entry, looked up): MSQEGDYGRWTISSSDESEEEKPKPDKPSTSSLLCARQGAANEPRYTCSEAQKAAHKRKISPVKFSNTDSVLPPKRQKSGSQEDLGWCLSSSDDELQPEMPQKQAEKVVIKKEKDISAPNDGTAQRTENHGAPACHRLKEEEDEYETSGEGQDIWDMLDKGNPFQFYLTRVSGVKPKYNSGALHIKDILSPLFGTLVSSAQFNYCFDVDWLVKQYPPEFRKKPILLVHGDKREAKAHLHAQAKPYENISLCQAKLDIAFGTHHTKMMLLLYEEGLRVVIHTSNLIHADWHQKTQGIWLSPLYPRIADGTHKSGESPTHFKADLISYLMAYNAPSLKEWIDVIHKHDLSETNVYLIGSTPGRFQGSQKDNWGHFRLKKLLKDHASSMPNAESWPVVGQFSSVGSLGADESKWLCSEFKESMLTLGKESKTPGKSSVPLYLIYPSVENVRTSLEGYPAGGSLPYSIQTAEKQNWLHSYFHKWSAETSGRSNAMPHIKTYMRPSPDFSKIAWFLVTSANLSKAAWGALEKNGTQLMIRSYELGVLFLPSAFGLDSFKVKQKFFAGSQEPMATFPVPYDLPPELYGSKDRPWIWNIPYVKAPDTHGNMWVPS
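Tdp1 1 nM final; 15 min RT w/ cpd; substrate 15 nM, 5 min; beads 10 ug/ml, 10 min; AlphaScreen read. Neg ctrl: no enzyme.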
ClpP mod: qHTS Assay for Activators of ClpP; purified B. subtilis ClpP, FRET peptide cleavage, 20 min; ATP-dependent Clp protease proteolytic subunit (Bacillus subtilis (strain 168)), P80244; hit rate 1.9% among 340,000; Potency, µM (titrated, usually from 57.5 µM), without a hit: at the highest dose activity change, negative = active; AID 651965, 2013; active = well fitted falling curve with a large enough effect; inconclusive = small, poorly fitted or top-dose-only effect; inactive = no such curve, though single readings can be large or run the other way; also: the source files actives as falling curves though it sought activators and does not explain the sign; nearly all actives have a fitted effect of over 65% in size
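Buffer: 100 mM Tris/HCl pH8, 100 mM KCl, 0.05% low protease BSA, 2.5% glycerol, 0.01% Tween-20. ClpP 10 microg/mL final; 20 min RT; delta FRET normalized to ADEP and DMSO controls.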
TDP1 cell noCPT: qHTS for Inhibitors of human tyrosyl-DNA phosphodiesterase 1 (TDP1): qHTS in cells in absence of CPT; hit rate 15% among 420,000; Potency, µM (titrated, usually from 46.2 µM), without a hit: top-dose activity change, negative = growth inhibition, usual class: inhibitors; DT40 Tdp1-/- hTDP1 cells, no CPT, ATP luminescence, 48 h; also: % is scaled to controls: 0 for no effect and ±100 for the full control effect; nearly all actives have a fitted effect of over 55% in size
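Camptothecin absent (DMSO only). Human TDP1-complemented DT40 knockout cells, 400 cells/well, 37 °C for minimum 48 hr; ATP measured via CellTiter-Glo, 30 min dark incubation, luminescence.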
* hit, by the source's call; u = inconclusive; x = no result given; ! = not confirmed by another sample; [ ] = another dose, or the depositor's remark. Unless noted, calls follow the shape of the dose curve; as a rule, active = well fitted curve in the direction sought with a large enough effect; inconclusive = small, poorly fitted or top-dose-only effect, or another doubt; inactive = no such curve, though single readings can be large; an effect the other way counts as inactive or inconclusive. Potency is read from the fitted curve at half-maximal effect.

SMILES	DT40 TDP1 CPT	TDP1 inh	ClpP mod	TDP1 cell noCPT
O=C(COc1ccc2ccccc2c1)N1CCN(Cc2c[nH]c3ccccc23)CC1	2.1µM*	-3%	-1%	5.2µM*
CNCC[C@H](Oc1cccc2ccccc12)c1cccs1	16µM*	-2%	1%	23µM*
O=C1NC(=O)C(Sc2ccccc2[N+](=O)[O-])C(=O)N1	u	14%	x	u
CC(=O)OC(C)(C)/C=C/C(=O)[C@](C)(O)C1[C@H](O)C[C@@]2(C)C3CC=C4C(C[C@H](O)C(=O)C4(C)C)[C@]3(C)C(=O)C[C@]12C (some centres not stated)	0.0082µM*	0%	0%	0.021µM*
Nc1c(C(=O)OCC2CCCO2)c2nc3ccccc3nc2n1Cc1cccs1 (configuration not stated)	u	0%	19%	18µM*
O=C1CC(c2ccccc2Br)c2c(c3ccccc3oc2=O)O1 (configuration not stated)	14%	2%	4%	-3%
COc1ccccc1NC(=O)N(Cc1ccco1)C1CCN(C(C)=O)CC1	-25%	0%	0%	u
COC(=O)c1c(N)n(Cc2ccc(OC)cc2)c2nc3ccccc3nc12	u	5%	10µM*	16µM*
CC1=C(C(=O)O)N2C(=O)[C@@H](NC(=O)CCCC(=O)O)[C@H]2SC1	-4%	-4%	2%	-12%
CCOC(=O)c1cnc(SCc2ccc(Cl)c(Cl)c2)nc1N1CC1	0.58µM*	x	2%	0.82µM*
COC1=CC(=O)O[C@H](/C=C/c2ccc3c(c2)OCO3)C1	x	11%	x	x
O=C1NCN(c2ccccc2)C12CCN(C(c1cccc3ccccc13)c1nnnn1C1CCCCC1)CC2 (configuration not stated)	23µM*	x	-2%	u
CCOC(=O)C1(C)CCN1C(=O)c1cc(OC)c(OC)c(OC)c1 (configuration not stated)	u	x	-1%	u
Cc1ccc(CNS(=O)(=O)c2cc3c(cc2C)N(C)CCO3)cc1	u	4%	0%	u
O=c1c2ccccc2nc(/C=C/c2ccccc2F)n1-c1ccccc1O	-45%	x	-9%	-23%
Oc1ccc2c3c1O[C@H]1c4oc5ccccc5c4C[C@]4(O)[C@H](C2)N(CC2CC2)CC[C@@]314	9%	7%	x	-3%
Oc1c(Cl)cccc1Cl	x	3%	x	x
NC(Cc1ccc(Cl)cc1)c1csc(Nc2ncccn2)n1 (configuration not stated)	3.7µM*	x	1%	4.1µM*
C[C@H](CO)N1C[C@H](C)[C@@H](CN(C)Cc2ccc(-c3ccccc3)cc2)Oc2c(NC(=O)c3ccncc3)cccc2C1=O	16µM*	8%	-1%	23µM*
CNC(=O)Oc1cccc2ccccc12	u	5%	x	u
C[C@]12CCC3C(CC[C@H]4C[C@H](O)CC[C@]34C)[C@@H]1CC[C@@H]2C(=O)CO (some centres not stated)	-24%	5%	x	-30%
CCC(=Nc1ccc2c(c1)CCC2)c1c(O)n(C)c(=O)n(C)c1=O	12µM*	-5%	-2%	21µM*
CC1N(P(=O)(c2ccccc2)c2ccccc2)CC(O)(c2ccccc2)CC12CC2 (configuration not stated)	x	8%	x	x
CCCCCCC(C)(C)c1cc(OC)c2c(c1)OC(C)(C)[C@@H]1CC=C(C)C[C@@H]21	x	9%	x	x
CCOCCCNC(=O)c1c[nH]c2ccc(S(=O)(=O)N(C)c3ccc(Cl)cc3F)cc2c1=O	23µM*	-3%	4%	16µM*
SMILES	DT40 TDP1 CPT	TDP1 inh	ClpP mod	TDP1 cell noCPT
Cc1cccc(-c2nn3c(=O)cc(CN4CCN(C(=O)COc5ccc(Cl)cc5)CC4)nc3s2)c1	u	11%	-3%	u
C[C@@H]1CNC(=O)c2c(C(=O)Nc3cccc(Cl)c3)ncn21	21µM*	x	3%	21µM*
COC(=O)[C@]1(C)CC[C@@]2(C)CC[C@@]3(C)C4=CC=C5C(=CC(=O)C(O)=C5C)[C@@]4(C)CC[C@@]3(C)C2C1 (some centres not stated)	1µM*	9%[12.3 µM]	x	0.73µM*
Oc1ccc(C2NCc3ccccc3-n3cccc32)cc1Cl (configuration not stated)	u	9%	-3%	u
Cc1c(C=C2C(=O)N(C)C(=S)N(C)C2=O)c2ccccc2n1CC(=O)NCC1CCCO1 (configuration not stated)	u	9%	0%	u
CCOC(=O)c1ccccc1NC(=O)N(Cc1ccc(CC)cc1)Cc1cn[nH]c1-c1ccc(OC)cc1	u	11%	35µM*	15µM*
CN(C)C(=O)On1c(-c2ccccc2)nc2ccc(Cl)cc21	u	9%	-6%	29µM*
Cc1ccccc1CN1CCCN(Cc2ccc(Cl)cc2)S1(=O)=O	2%	x	x	-17%
O=C(Oc1ccccc1)N1CCC2(CCN(Cc3ccccc3)CC2)CC1	6%	x	x	-8%
Cc1[nH]c2c(Cl)cccc2c(=O)c1CN1CCCCCC1	u	x	-2%	-16%
CCOP(=S)(OCC)Oc1ccc([N+](=O)[O-])cc1	x	1%	x	x
CCOC(=O)[C@]12Cc3cc(C)ccc3[C@H]1N(C1CCCCC1)C(=O)c1ccccc12	2.3µM*	x	-1%	2.9µM*
O=C=NCCCCN=C=O	x	6%	x	x
NC1CC1c1ccccc1 (configuration not stated)	x	2%	x	x
C(=NC1CCCCC1)c1c[nH]c2ccccc12	0%	x	1%	3%
CCOC(=O)C(O)(c1ccc(NC(=O)c2ccc(Cl)c(Cl)c2)cc1)C(F)(F)F (configuration not stated)	u	7%	-1%	16µM*
COCCNC(=O)c1c(N)n(CCC(C)C)c2nc3ccccc3nc12	12µM*	-13%	16µM*	18µM*
Nc1cc(Cl)ccc1O	x	-5%	x	x
CCCCCCC(C)(C)c1ccc([C@@H]2C[C@H](O)CC[C@H]2CCCO)c(O)c1	21µM*!	11%[56.1 µM]	0%	18µM*
CCCOC(=O)c1c(C)oc2c1cc(NS(=O)(=O)c1ccc(OCC)cc1)c1ccccc12	1.5µM*	x	41%	1µM*
CN(C)CC/C=C1\c2ccccc2Sc2ccc(Cl)cc21	24µM*	9%	-4%	21µM*
Cc1ccccc1N1CCN(S(=O)(=O)c2nnc(NC(=O)c3ccc(Cl)cc3)s2)CC1	-5%	-6%	-4%	u
NC1CCCC[C@@H]1N (some centres not stated)	x	13%	x	x
CCC1CN2CCc3cc(OC)c(OC)cc3C2CC1CC1NCCc2c1[nH]c1ccc(O)cc21 (configuration not stated)	0.15µM*	x	u	0.082µM*
CC(C)CCn1c(=O)c(C(=O)NCc2ccco2)c(O)c2ccccc21	u	x	x	9.2µM*
Cc1[nH]c2ccccc2c1C(=O)CN1CC=C(c2ccccc2)CC1	16µM*	-3%	1%	u
CCN(CC)C(=O)c1ccc(NC(=O)c2cccc(C(F)(F)F)c2)cc1	-15%	3%	x	u
O=C(COc1ccc(Br)cc1)N1CCN(Cc2c[nH]c3ccccc23)CC1	1.3µM*	-4%	2%	2.3µM*
Cc1cc(OC(C)C(=O)NCc2ccncc2)c2c3c(c(=O)oc2c1)CCCC3 (configuration not stated)	23µM*	7%	5%	u

Screens (PubChem BioAssay)
